# An excerpt weighted towards active compounds, which were near 14% of everything screened.
# HCMV inh – inhibitors of human cytomegalovirus; HFF cells, HCMV-luciferase reporter, 72 h; stronger effect = lower value; activity change, negative = inhibition, % at 57.5 µM; hit rate 4.5% among 410,000; AID 1259415; in the data active = activity change below about -60%; inconclusive = no clear call, values can overlap the other calls; inactive = above about -39%
#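 Two compound doses tested in HFFs infected with HCMV-luciferase, MOI 1 PFU/cell, 72 h at 37C. Lysate luminescence read with OneGlo; data normalized against buffer-only and 10uM Salinomycin inhibitor controls.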
# Pf growth 48h – inhibits P. falciparum growth in the first generation, 48 h | P. falciparum luciferase growth in erythrocytes, 48 h | Potency, µM (series often up to 28.7 µM), for the others: top-dose activity change, negative = inhibition, usual class: inhibitors | hit rate 5.9% among 310,000 | AID 504832; note: potency is the fitted concentration of half-maximal effect
#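 Parasite viability was followed by luminescence of a genomically integrated firefly luciferase. Cultures held 0.1% parasitemia at 2% hematocrit (final), incubated under 5% CO2 at 37 C.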
# Sm TGR inh – inhibitors of Schistosoma mansoni thioredoxin glutathione reductase; AID 485364; purified TGR, DTNB reduction, TNB absorbance 405 nm; hit rate 3% among 360,000; Q962Y6; Potency, µM (series often up to 114 µM), without a hit: at the top dose activity change, negative = inhibition, usual class: inhibitors; note: potency is the fitted concentration of half-maximal effect; nearly all actives have a fitted effect of over 60% in size
#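 First, TGR (20 nM dispensed) and NADPH were mixed with compound. Second, a 15 min room-temperature incubation followed. Third, further NADPH and then DTNB were added to start the reaction. Finally, TNB absorbance was monitored kinetically.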
# FBPA Giardia inh – Giardia lamblia aldolase inhibition | Potency, µM (highest dose often 59.6 µM), without a hit: at the top dose activity, negative = inhibition, usual class: inhibitors | hit rate 0.71% among 290,000 | purified Giardia FBPA | A8B2U2; note: potency is the fitted concentration of half-maximal effect; nearly all actives have a fitted effect of over 55% in size
# Target sequence (A8B2U2 whole entry, looked up): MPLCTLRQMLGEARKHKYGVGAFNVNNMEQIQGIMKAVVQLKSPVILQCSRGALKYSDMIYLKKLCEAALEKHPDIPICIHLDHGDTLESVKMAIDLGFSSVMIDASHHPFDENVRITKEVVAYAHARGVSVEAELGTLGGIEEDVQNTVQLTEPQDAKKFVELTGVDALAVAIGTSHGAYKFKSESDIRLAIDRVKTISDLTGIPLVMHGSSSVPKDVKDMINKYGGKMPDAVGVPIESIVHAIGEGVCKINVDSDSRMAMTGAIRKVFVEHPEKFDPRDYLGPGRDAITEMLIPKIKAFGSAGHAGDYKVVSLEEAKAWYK
#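 Giardia FBPA (40 nM reagent) was preincubated 10 min at RT with compound (up to 57.5 uM final), then substrate plus GAPDH/TPI/NAD/arsenate coupling system with diaphorase/resazurin was added; resorufin fluorescence (525/598 nm) was read after 20 min.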
# Pf growth 96h – inhibits malaria parasite growth, 96 h; hit rate 6.9% among 320,000; P. falciparum luciferase reporter growth, 96 h; Potency, µM (top dose mostly 28.7 µM), without a hit: at the highest dose activity change, negative = inhibition, hits mostly inhibitors; AID 504834; note: potency is the fitted concentration of half-maximal effect
#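 Delayed-death screen, second-generation endpoint: infected erythrocytes, 2% hematocrit, 0.05% parasitemia final; 96 hours at 37 C, 5% CO2; luciferase detection reagent; luminescence decrease equals reduced growth.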
# Active calls of the source: *; ? = inconclusive; nt = no result shown; ! = a repeat was not active; [ ] = dose if it differs, or a comment. Unless noted, calls come from the whole dose curve; as a rule, active = well fitted curve in the direction sought with a large enough effect; inconclusive = small, poorly fitted or top-dose-only effect, or another doubt; inactive = no such curve, though single readings can be large; an effect the other way counts as inactive or inconclusive. % is set by controls: 0 for no effect and ±100 for the full control effect.
SMILES,HCMV inh,Pf growth 48h,Sm TGR inh,FBPA Giardia inh,Pf growth 96h
Cc1ccc(S(=O)(=O)N2C[C@H]3n4c(=O)ccc(=O)n4C[C@H](OC(=O)NCc4ccccc4)[C@@]3(O)C2)cc1,-61*,nt,nt,nt,nt
Cc1ccc(C)c(OCC(=O)N/N=C/c2ccc(N3CCOCC3)cc2)c1,6,nt,nt,nt,nt
Cc1nn(-c2ccc(NC(=O)c3ccncc3)cc2)c(C)c1Cl,-91*,-9%,0%,16%,-40%
O=C(COc1ccc2ccc(=O)oc2c1)N1CCc2ccccc21,17,277%,5%,2%,1%
O=C(Nc1nccs1)c1ccc(S(=O)(=O)NCC2CCCCC2)cc1,-83*,-5%,4%,2%,-24%
Cc1cncn1CCc1nc2c3ccccc3nc(SCC(=O)Nc3cccc(Cl)c3)n2n1,-105*!,?,7%,-5%,1%
O=C(O)CC1(CC(=O)Nc2ccccc2N2CCOCC2)CCCC1,13,62%,0%,3%,52%
CC(C)OC(=O)c1c(NC(=O)Cn2cnc([N+](=O)[O-])n2)sc2c1CCCC2,96,?,-20%,-7%,7.4µM*
CCN(CC)S(=O)(=O)c1ccc2c(c1)N(CC(=O)Nc1ccc(C)cc1C)C(=O)C1CCCN21 (stereo not given),-4,nt,-16%,nt,nt
COc1ccc(C(=O)Nc2cc(C(=O)c3ccccc3)c(C)oc2=O)cc1,19,-20%,6.3µM*,-16%,65%
O=C(CS(=O)(=O)c1ccccc1)N1CCc2ccccc21,75,54%,-2%,-3%,0.83µM*
Cc1ccccc1CN(C)c1ccc(S(=O)(=O)N2CCN(C)CC2)cn1,0,-11%,-2%,nt,20%
O=C(c1cccc(OC2CCN(Cc3ccc(F)cc3)CC2)c1)N1CCCC1,-24,-10%,1%,0%,2%
CCC1CN(S(=O)(=O)c2cc(-c3cc(C)no3)ccc2OC)c2cc(C)ccc2O1 (stereo not given),?,10µM*,3%,6%,?
Brc1ccsc1/C=N/Nc1ccccc1,32,nt,nt,nt,nt
CCCCNc1nc2c(c(=O)n(C)c(=O)n2C)n1CCC,4,20%,-3%,7%,23%
Nc1c(N(Cc2ccccc2)C(=O)CCc2ccccc2)c(=O)[nH]c(=O)n1Cc1ccccc1,?,?,-9%,nt,?
Cc1ccccc1-n1c(SCC(=O)N/N=C/c2c(C)nn(-c3ccccc3)c2C)nc2ccccc2c1=O,0,?,-1%,2%,?
CCN(CC)c1ccc(N=Cc2c(O)n(CCc3ccc(OC)c(OC)c3)c(=O)[nH]c2=O)cc1,31,7.4µM*,-2%,-13%,10µM*
CCc1c(C)nc2ncnn2c1NCCc1ccc(OC)c(OC)c1,-73*,?,-7%,0%,11%
O=C(C1=C[C@H](c2csc3ccccc23)C[C@H](OCc2ccc(CO)cc2)O1)N1CCN(Cc2ccc3c(c2)OCO3)CC1,-25,?,-16%,-5%,4.1µM*
CC1CCN(c2c(NCc3ccc(C(=O)NCc4ccco4)cc3)c(=O)c2=O)CC1,10,-21%,-4%,-7%,?
O=C(CN1CCN(c2ccccc2)CC1)Nc1nccs1,-32,20%,6%,-15%,-2%[5.75 µM]
Cc1ccc2c(c1)cc(C(=O)Nc1ccc(F)cc1F)n2C,20,nt,6%,nt,nt
COc1ccc(NC(=O)CCN2CCCCC2)cc1,43,2%,20%,2%,13µM*
Cc1ccc(C)c(N2CCN(S(=O)(=O)c3cc(C(=O)Nc4cc(Cl)cc(Cl)c4)ccc3F)CC2)c1,7,nt,9%,nt,nt
COC(=O)C1=C(c2ccc(F)cc2OCc2ccccc2)C[C@@H]2CC[C@H]1N2C(=O)N1CCOCC1,?,6.6µM*,-25%,nt,?
Cc1cc(C)n(CC(=O)NNC(=O)CCCOc2ccc(Cl)c(C)c2)n1,5,-4%,-20%,19%,43%
